Experimental data reported in PubChem BioAssay (NCI).
About 83,000 compounds went through this panel and 20% of them were active in at least one assay; those are over-represented in the sample as a whole.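 The test compound was applied at a single concentration to cells in 96-well plates for 48 hours, and percent growth was recorded.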 Active and inactive are the calls of the source. Rule for the calls: active = growth percent below 10; inactive = the rest.

Experiments:
Assay in all cases: NCI-60 one-dose screen, 48 h (100 = growth as untreated, 0 = no growth, -100 = all killed)
Details in all cases: 10 µM unless noted
HCT-15 colon = test system: HCT-15 colon
HT29 colon = test system: HT29 colon
SNB-75 CNS = test system: SNB-75 CNS
SNB-19 CNS = test system: SNB-19 CNS
U251 CNS = test system: U251 CNS
PC-3 prostate = test system: PC-3 prostate
SK-MEL-5 melanoma = test system: SK-MEL-5 melanoma
UACC-62 melanoma = test system: UACC-62 melanoma
LOX IMVI melanoma = test system: LOX IMVI melanoma
SK-MEL-28 melanoma = test system: SK-MEL-28 melanoma

Measured: growth

COC(=O)c1oc2c(C(=O)/C=C/c3ccc(OC)cc3)c(OCCCN3CCCCC3)ccc2c1C
active: HCT-15 colon 3.33% | HT29 colon 3.92% | PC-3 prostate -2.46% | SK-MEL-5 melanoma -60.9% | LOX IMVI melanoma -26.1% | SK-MEL-28 melanoma -51.4%
inactive: SNB-75 CNS 33.6% | SNB-19 CNS 38.4% | U251 CNS 12% | UACC-62 melanoma 40.1%

CC(=O)OCC1OC(OC2C(COC(C)=O)OC(OCCC[S-])C(OC(C)=O)C2OC(C)=O)C(OC(C)=O)C(OC(C)=O)C1OC(C)=O.[Au+].c1ccc(CN2[CH-]N(Cc3ccccc3)C(c3ccccc3)=C2c2ccccc2)cc1 (stereo not given)
active: U251 CNS 5.17% | SK-MEL-5 melanoma -12.6%
inactive: HCT-15 colon 25.6% | HT29 colon 15.7% | SNB-75 CNS 45.5% | SNB-19 CNS 23.2% | PC-3 prostate 17.7% | UACC-62 melanoma 13.4% | LOX IMVI melanoma 11.3% | SK-MEL-28 melanoma 28.4%

COCCOCCOCc1n(Cc2ccc3ccccc3n2)c2ccccc2[n+]1Cc1ccc2ccccc2n1
active: SNB-75 CNS 4.56% | SK-MEL-5 melanoma -14.6%
inactive: HCT-15 colon 109% | HT29 colon 15.3% | SNB-19 CNS 22.4% | U251 CNS 10.8% | PC-3 prostate 13.7% | UACC-62 melanoma 14.5% | LOX IMVI melanoma 28.6% | SK-MEL-28 melanoma 41.8%

COc1ccc(/C=C/C(=O)/C=C(/C=C/c2ccc(OC)c(OC)c2)OB(F)F)cc1OC
active: HCT-15 colon 0.848% | HT29 colon 3% | U251 CNS 8.37% | LOX IMVI melanoma 5.12%
inactive: SNB-75 CNS 76.8% | SNB-19 CNS 52.9% | PC-3 prostate 31.5% | SK-MEL-5 melanoma 56.6% | UACC-62 melanoma 52.6% | SK-MEL-28 melanoma 29.6%

COc1cc2nc3c(=O)n(CCN(C)C)cnn3c(=O)c2cc1OC
inactive: HCT-15 colon 103% | HT29 colon 101% | SNB-75 CNS 76.4% | SNB-19 CNS 105% | U251 CNS 107% | PC-3 prostate 102% | SK-MEL-5 melanoma 98.7% | UACC-62 melanoma 101% | LOX IMVI melanoma 97.9% | SK-MEL-28 melanoma 102%

COc1ccc2c(c1)Oc1nc(N)c(C#N)c(N)c1C2Sc1ccc(O)cc1 (stereo not given)
inactive: HCT-15 colon 65.7% | HT29 colon 102% | SNB-75 CNS 89.7% | SNB-19 CNS 106% | U251 CNS 86.5% | PC-3 prostate 95.9% | SK-MEL-5 melanoma 90.3% | UACC-62 melanoma 101% | LOX IMVI melanoma 87.4% | SK-MEL-28 melanoma 105%

CC1=C(CCCOC(=O)NCCCl)C2=C(C)C3(CC3)[C@@](C)(O)C(=O)C2=C1
inactive: HCT-15 colon 24.9% | HT29 colon 31.1% | SNB-75 CNS 58.3% | SNB-19 CNS 57.3% | U251 CNS 54.2% | PC-3 prostate 38% | UACC-62 melanoma 49.9% | LOX IMVI melanoma 61.1% | SK-MEL-28 melanoma 69.3%
active: SK-MEL-5 melanoma 7.89%

CC(=O)c1cnc(-c2ccccc2)nc1CBr
inactive: HCT-15 colon 63.5% | HT29 colon 43.5% | SNB-75 CNS 73.4% | SNB-19 CNS 81% | U251 CNS 79.5% | PC-3 prostate 73% | SK-MEL-5 melanoma 91.6% | UACC-62 melanoma 84.3% | SK-MEL-28 melanoma 104%
active: LOX IMVI melanoma -39.9%

NCCCn1c2c(c3cc(-c4ccn[nH]4)ccc3c1=O)C(=O)c1ccccc1-2
active: HT29 colon 9.31%
inactive: HCT-15 colon 31.2% | SNB-75 CNS 42.2% | SNB-19 CNS 55% | U251 CNS 37.1% | PC-3 prostate 50% | SK-MEL-5 melanoma 58.4% | UACC-62 melanoma 78% | LOX IMVI melanoma 47.1% | SK-MEL-28 melanoma 111%

CCCCc1n(Cc2ccc3ccccc3n2)cc[n+]1Cc1ccc2ccccc2c1
inactive: HCT-15 colon 76.7% | SNB-75 CNS 15.7%
active: HT29 colon -8.3% | SNB-19 CNS 7.08% | U251 CNS 5.73% | PC-3 prostate 1.01% | SK-MEL-5 melanoma -94.3% | UACC-62 melanoma -57.7% | LOX IMVI melanoma -26.5% | SK-MEL-28 melanoma 0.554%

NS(=O)(=O)c1ccc(C2C3=C(CCCC3=O)OC3=C2C(=O)c2ccccc2C3=O)cc1 (stereo not given)
active: HCT-15 colon 2.23% | HT29 colon -29.3% | SNB-75 CNS -99.5% | SNB-19 CNS -1.37% | U251 CNS -86.7% | PC-3 prostate -1.42% | SK-MEL-5 melanoma -95.3% | UACC-62 melanoma -59.7% | LOX IMVI melanoma -72.7% | SK-MEL-28 melanoma -57.5%

COc1cc(C(=O)N2CCN(c3ccccc3OC)CC2)c(NC(=O)c2cnccn2)cc1OCc1ccccc1
inactive: HCT-15 colon 81.9% | HT29 colon 106% | SNB-75 CNS 102% | SNB-19 CNS 85.9% | U251 CNS 83.2% | PC-3 prostate 70.9% | SK-MEL-5 melanoma 78.4% | UACC-62 melanoma 73.3% | LOX IMVI melanoma 75.5% | SK-MEL-28 melanoma 132%

CCOCCc1c(O)nc(SC)[nH]c1=O
inactive: HCT-15 colon 98.2% | HT29 colon 101% | SNB-75 CNS 78.7% | SNB-19 CNS 95.9% | U251 CNS 103% | PC-3 prostate 91.1% | SK-MEL-5 melanoma 103% | UACC-62 melanoma 98.1% | LOX IMVI melanoma 105% | SK-MEL-28 melanoma 99.2%
